Data taken from PubChem BioAssay (Tox21).
Inconclusive results are not listed. A number with no mark means an inactive call. The call rests on the fitted dose curve; in most records, active means well fitted activation curve with a large enough effect in the repeat runs; inconclusive means weak or mixed curves; inactive means flat fitted curve, though single readings scatter.

Test: A CellTox Green Cytotoxicity Assay to monitor cytotoxicity in HEK293 cells - 24 hour (AID 1224875); further: nearly all actives have a fitted effect of over 45% in size
Conditions: CellTox Green fluorescence; series mostly up to 76.8 µM; activity change: at the top concentration
From the text: National Center for Advancing Translational Sciences [NCATS]
NIH Chemical Genomics Center [NCGC]
U.S. Environmental Protection Agency [EPA]
National Institutes of Environmental Health Sciences [NIEHS]
National Toxicology Program [NTP]
Cell-based models are critical for drug discovery. Determining the natural cytotoxic effects resulting from test compounds is an essential research activity. A CellTox Green Cytotoxicity Assay to monitor cytotoxicity in real time of continues cell culture during 40 hours of the compound treatment was used to screen Tox21 10K library compounds in Hek293 cells. CellTox Green Cytotoxicity Assay is a nonlytic, homogeneous, biofluorescent method to measure cytotoxicity in cell culture after experimental manipulation. The assay system uses a proprietary asymmetric cyanine dye that is excluded from viable cells but preferentially stains the dead cell's DNA. […] Viable cells produce no appreciable increases in fluorescence. Therefore, the fluorescence signal produced by the binding interaction with dead cell DNA is proportional to cytotoxicity.
The mixture of Hek293 cell suspension and reagents were dispensed at 600cells/6 ul/well in 1536-well tissue culture treated black solid bottom plates using a Multidrop dispenser. After the assay plates were incubated at a 37 C/5% CO2 incubator for 5 hours, 23 nL of compounds dissolved in DMSO, positive and negative controls was transferred to the assay plate by a pintool work station. The plates were incubated at 37 C for 40 hours. The fluorescence intensity were measured at 0h, 8h, 16h, 24h, 32h and 40h time points using ViewLux plate reader during compound treatment.
On the % scale 0 is the no-effect control and ±100 the full control effect.

Compound | activity change
CC(CN1CC(=O)NC(=O)C1)N1CC(=O)NC(=O)C1 (stereo not given) | -8.26%
COc1ccccc1N1CCN(CC(O)COc2cc(OC)c(OC)c(OC)c2)CC1 (stereo not given) | 0.162% [at 35.3 µM, stronger effect = higher value]
CCCC(=O)CC | 1.52%
CCCC(C)C(O)CC (stereo not given) | 2.47%
CCCCCCCCOCCC#N | 5.78%
COCCCOc1cc(C[C@@H](C[C@H](N)[C@@H](O)C[C@H](C(=O)NCC(C)(C)C(N)=O)C(C)C)C(C)C)ccc1OC | -13.2% [at 35.3 µM, stronger effect = higher value]
CCN(CC)CC | -9.69%
Cc1cc(O)c(Cl)cc1C | 14.6%
N#Cc1cc(NC(=O)C(=O)O)c(Cl)c(NC(=O)C(=O)O)c1 | -16.4% [at 35.3 µM, stronger effect = higher value]
Nc1cc(S(=O)(=O)O)ccc1O | 20.7%
Cc1cccc(N)n1 | -6.23%
CC(=O)SCC(CC(=O)c1ccc(C)cc1)C(=O)O (stereo not given) | -4.94% [at 35.3 µM, stronger effect = higher value]
CC1=C(O)C(=O)CO1 | -2.06%
C=CC(C)(CCC=C(C)C)OC(=O)C(C)C (stereo not given) | -9.46%
C[C@@H]1CC[C@@]2(OC1)O[C@H]1C[C@H]3[C@@H]4CC[C@H]5C[C@@H](O)CC[C@]5(C)[C@H]4CC(=O)[C@]3(C)[C@H]1[C@@H]2C | -2.49% [at 6.97 µM, stronger effect = higher value]
CNC(=O)c1c(I)c(NC(C)=O)c(I)c(C(=O)O)c1I | 3.75% [at 35.3 µM, stronger effect = higher value]
NNC(=O)CCCCC(=O)NN | -13.8%
COc1cc2nc(N3CCN(C(=O)C4CCCO4)CC3)nc(N)c2cc1OC (stereo not given) | -3.55% [at 35.3 µM, stronger effect = higher value]
CC(C)c1cc(C(C)C)cc(C(C)C)c1 | -0.218%
c1cc2ccc3ccc4ccc5cccc6c(c1)c2c3c4c56 | -12.1% [at 2.72 µM, stronger effect = higher value]

Compound | activity change
CCCc1ncc(C(=O)O)s1 | -2.1% [at 35.3 µM, stronger effect = higher value]
COC(=O)C(c1ccccc1Cl)N1CCc2sccc2C1 (stereo not given) | 13.1% [at 35.3 µM, stronger effect = higher value]
CCCCCCCCCCCCCCCC(=O)OC | -1.12% [at 15.8 µM, stronger effect = higher value]
Cc1ccc2cccnc2c1 | -2.24%
CC(C)(C)OC(=O)c1ccccc1C(=O)O | -8.62%
O=c1[nH]c(=O)c2cn[nH]c2[nH]1 | 3.86%
Clc1ccc2c(c1)Nc1ccccc1S2 | 7.87% [at 35.3 µM, stronger effect = higher value]
O=C(OOC(=O)c1ccccc1)c1ccccc1 | 18.1% [at 35.3 µM, stronger effect = higher value]
COc1ccc(Cl)cc1C | -3.55%
CC(C)(C)OC=O | 2.86%
Cc1cc(N)no1 | -1.94%
O=C(c1ccccc1)c1cccc(O)c1 | 18.5%
O=c1c(O)c(O)c1=O | -2.05%
COC(=O)c1ccccc1Cl | -2.07%
N=C(N)N | 20.7% [at 35.3 µM, stronger effect = higher value]
CCOCCOCCOC(C)=O | 10.5%
N=C(N)N1CCc2ccccc2C1 | -12.7% [at 6.97 µM, stronger effect = higher value]
CCOC(=O)CC(C(C)=O)C(C)=O | -13.8%
Cc1cc(C)c(N)c(Cl)c1 | 1.81%
BrCCOc1ccccc1 | 11.4%
